The values below come from the supplement of paper PMC12067093, “Discovery and optimisation of a covalent ligand for TRIM25 and its application to targeted protein ubiquitination” (Chemical Science, 2025).

Compound in the test: Cc1cc(ccc1-c1ccccc1)C(=O)N1CCCN(CC1)C(=O)CCl [compound 10]
The test can be described thus: probe-labelled cysteine peptide fold change vs DMSO (competition) (log2 fold change); higher = less target engagement (more negative = stronger competition). The note with it: THP-1, incubation time: 4 h.

Targets with the largest changes are over-represented here; the source holds about 21,000 in all.
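Further: competitive profiling in live THP-1 cells: cysteine peptides tagged with an iodoacetamide desthiobiotin (IA-DTB) probe, intensity after compound treatment relative to DMSO-treated cells.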

Sequence of UniProt Q8WVV9 (Q8WVV9 whole entry, looked up): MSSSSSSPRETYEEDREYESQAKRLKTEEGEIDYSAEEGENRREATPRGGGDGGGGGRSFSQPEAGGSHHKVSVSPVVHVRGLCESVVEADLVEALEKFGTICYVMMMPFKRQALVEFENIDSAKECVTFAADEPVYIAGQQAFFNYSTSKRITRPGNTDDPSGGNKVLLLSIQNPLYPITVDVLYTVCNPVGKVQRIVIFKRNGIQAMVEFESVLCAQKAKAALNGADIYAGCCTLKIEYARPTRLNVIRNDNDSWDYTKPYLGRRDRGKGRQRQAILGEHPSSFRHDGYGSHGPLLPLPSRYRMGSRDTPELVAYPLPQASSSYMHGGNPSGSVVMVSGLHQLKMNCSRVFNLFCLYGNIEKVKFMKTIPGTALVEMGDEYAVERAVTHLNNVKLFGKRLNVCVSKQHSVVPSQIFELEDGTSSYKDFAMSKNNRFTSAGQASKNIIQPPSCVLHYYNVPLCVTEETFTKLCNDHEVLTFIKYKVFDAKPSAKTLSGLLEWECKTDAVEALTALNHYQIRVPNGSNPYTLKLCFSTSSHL
Sequence of UniProt Q9H3R0 (Q9H3R0 whole entry): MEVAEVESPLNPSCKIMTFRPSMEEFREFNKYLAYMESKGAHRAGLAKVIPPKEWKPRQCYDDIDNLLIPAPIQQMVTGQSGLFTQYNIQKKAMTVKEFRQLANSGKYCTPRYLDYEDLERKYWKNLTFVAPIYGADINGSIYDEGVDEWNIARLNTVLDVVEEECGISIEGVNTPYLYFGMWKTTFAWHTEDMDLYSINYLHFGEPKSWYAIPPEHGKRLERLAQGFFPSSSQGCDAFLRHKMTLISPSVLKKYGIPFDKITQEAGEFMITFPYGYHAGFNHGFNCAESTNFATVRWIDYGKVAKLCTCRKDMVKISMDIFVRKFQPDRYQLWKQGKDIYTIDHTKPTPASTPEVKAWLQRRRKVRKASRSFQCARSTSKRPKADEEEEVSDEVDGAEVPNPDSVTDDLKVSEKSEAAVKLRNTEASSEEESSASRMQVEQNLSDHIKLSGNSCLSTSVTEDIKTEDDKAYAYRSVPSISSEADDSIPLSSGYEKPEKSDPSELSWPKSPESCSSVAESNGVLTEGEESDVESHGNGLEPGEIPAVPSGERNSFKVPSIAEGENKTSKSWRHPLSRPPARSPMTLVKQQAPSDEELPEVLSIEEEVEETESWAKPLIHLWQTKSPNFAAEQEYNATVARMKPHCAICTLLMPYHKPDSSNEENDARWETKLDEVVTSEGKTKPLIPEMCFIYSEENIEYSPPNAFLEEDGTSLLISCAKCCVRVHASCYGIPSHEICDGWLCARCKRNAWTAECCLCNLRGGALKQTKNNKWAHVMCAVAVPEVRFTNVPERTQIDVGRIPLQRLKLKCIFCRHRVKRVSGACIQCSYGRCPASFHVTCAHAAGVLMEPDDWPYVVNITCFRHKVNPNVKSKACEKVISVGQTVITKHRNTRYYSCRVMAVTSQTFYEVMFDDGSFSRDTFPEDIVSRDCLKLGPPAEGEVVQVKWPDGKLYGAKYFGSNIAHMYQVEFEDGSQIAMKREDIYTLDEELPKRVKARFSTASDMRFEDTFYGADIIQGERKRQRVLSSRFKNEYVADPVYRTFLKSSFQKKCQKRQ
Sequence of UniProt Q13422 (Q13422 whole entry, looked up): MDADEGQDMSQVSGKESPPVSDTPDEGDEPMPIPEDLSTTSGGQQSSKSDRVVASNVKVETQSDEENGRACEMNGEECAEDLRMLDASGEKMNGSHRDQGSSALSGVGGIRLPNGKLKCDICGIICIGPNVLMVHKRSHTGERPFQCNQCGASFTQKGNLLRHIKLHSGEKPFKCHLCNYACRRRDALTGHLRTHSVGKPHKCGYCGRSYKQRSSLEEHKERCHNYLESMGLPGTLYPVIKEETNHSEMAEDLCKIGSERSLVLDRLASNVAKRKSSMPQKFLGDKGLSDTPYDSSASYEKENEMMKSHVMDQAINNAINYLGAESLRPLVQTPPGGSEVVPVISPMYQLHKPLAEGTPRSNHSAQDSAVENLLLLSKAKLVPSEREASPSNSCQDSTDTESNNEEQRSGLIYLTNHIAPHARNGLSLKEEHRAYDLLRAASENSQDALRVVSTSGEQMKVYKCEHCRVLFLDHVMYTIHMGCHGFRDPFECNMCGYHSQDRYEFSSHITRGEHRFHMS
Sequence of UniProt Q96CX2 (Q96CX2 whole entry): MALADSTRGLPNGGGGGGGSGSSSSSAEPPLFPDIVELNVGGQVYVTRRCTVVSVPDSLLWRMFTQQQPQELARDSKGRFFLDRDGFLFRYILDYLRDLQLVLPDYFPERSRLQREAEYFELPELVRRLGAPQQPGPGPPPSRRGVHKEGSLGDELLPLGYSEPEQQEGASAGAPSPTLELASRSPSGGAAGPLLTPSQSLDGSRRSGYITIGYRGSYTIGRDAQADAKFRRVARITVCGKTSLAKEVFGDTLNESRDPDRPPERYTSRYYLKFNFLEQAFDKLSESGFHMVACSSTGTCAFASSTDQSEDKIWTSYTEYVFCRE
Sequence of UniProt P30519 (P30519 whole entry, looked up): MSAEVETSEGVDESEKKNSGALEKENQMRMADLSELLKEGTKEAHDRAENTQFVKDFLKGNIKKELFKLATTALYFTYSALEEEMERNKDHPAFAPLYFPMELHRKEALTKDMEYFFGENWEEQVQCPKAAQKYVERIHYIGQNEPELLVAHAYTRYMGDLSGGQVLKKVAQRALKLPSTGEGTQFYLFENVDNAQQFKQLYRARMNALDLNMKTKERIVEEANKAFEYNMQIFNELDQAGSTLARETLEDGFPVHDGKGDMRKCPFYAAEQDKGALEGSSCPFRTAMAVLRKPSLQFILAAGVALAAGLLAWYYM
Sequence of UniProt O95757 (O95757 whole entry, looked up): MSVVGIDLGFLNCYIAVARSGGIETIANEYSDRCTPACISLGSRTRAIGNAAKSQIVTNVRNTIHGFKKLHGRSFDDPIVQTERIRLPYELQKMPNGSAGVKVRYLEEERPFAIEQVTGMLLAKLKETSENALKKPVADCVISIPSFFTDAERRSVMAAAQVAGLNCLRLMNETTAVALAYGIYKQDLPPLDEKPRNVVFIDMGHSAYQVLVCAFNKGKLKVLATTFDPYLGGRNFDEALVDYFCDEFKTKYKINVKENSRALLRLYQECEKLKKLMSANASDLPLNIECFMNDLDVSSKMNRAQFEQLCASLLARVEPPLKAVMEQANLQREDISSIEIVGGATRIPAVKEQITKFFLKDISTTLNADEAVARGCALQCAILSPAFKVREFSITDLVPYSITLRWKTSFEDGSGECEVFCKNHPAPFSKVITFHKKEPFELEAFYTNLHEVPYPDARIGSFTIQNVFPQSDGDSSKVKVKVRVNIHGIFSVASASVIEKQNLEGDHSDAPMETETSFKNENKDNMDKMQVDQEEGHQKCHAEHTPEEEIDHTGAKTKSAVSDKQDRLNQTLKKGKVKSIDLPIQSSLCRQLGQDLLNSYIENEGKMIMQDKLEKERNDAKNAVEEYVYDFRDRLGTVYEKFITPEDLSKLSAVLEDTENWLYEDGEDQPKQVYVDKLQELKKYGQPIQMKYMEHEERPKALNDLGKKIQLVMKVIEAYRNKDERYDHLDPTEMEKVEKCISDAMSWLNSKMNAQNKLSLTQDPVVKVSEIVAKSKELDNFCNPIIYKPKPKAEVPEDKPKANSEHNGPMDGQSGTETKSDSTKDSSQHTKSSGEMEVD
Sequence of UniProt Q8NBQ5 (Q8NBQ5 whole entry, looked up): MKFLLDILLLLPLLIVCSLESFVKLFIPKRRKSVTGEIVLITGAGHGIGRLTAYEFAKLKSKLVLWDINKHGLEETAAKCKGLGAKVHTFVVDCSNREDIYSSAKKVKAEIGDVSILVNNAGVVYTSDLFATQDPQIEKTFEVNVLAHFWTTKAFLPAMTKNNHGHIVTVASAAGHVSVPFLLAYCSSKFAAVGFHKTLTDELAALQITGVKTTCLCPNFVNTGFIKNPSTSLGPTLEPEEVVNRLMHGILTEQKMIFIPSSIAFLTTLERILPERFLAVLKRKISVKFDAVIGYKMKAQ
Sequence of UniProt P01130 (P01130 whole entry, looked up): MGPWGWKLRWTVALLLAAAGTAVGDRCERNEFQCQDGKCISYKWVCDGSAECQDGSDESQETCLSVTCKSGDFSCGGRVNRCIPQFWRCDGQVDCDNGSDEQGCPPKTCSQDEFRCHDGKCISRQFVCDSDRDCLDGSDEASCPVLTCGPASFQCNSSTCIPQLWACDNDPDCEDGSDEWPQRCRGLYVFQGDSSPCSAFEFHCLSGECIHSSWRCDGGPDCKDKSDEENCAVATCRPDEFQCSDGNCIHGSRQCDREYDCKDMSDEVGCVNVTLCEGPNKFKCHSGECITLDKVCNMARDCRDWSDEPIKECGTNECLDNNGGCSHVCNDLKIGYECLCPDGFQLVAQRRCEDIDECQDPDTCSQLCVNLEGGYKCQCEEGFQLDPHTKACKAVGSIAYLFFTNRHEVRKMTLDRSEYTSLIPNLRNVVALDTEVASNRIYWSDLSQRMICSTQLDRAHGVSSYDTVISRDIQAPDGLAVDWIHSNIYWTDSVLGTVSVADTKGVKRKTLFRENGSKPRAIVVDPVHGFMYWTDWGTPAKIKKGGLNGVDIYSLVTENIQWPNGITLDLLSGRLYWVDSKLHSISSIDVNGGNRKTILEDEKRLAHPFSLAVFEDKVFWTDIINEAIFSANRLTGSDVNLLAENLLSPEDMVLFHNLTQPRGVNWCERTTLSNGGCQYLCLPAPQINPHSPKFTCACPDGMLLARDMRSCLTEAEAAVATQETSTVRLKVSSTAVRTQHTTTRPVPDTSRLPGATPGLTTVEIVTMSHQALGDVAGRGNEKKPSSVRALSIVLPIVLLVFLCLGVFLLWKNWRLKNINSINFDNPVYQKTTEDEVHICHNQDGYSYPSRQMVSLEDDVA

Turning to “ILF2_Q12905_37_PFVPHIPFDFYLCEMAFPR (UniProt Q12905)”, the “probe-labelled cysteine peptide fold change” value came to 0.0684 (10 µM) and 0.31 (50 µM).
Regarding “KPNA6_O60684_427_YLVSLGCIKPLCDLLTVMDSK (UniProt O60684)”, the “probe-labelled cysteine peptide fold change” value (10 µM) is -0.101 and the “probe-labelled cysteine peptide fold change” value (50 µM) was -0.85.
With “HNRNPK_P61978_184+185_LFQECCPHSTDRVVLIGGKPDR (UniProt P61978)”, the “probe-labelled cysteine peptide fold change” value is -0.234 (10 µM) and -1.28 (50 µM).
“ITGB2_P05107_472_CDTGYIGK (UniProt P05107)”: the “probe-labelled cysteine peptide fold change” value was 0.101 (10 µM) and -0.117 (50 µM).
Take “HSP90AA1_P07900_598_LVTSPCCIVTSTYGWTANMER (UniProt P07900)”: the “probe-labelled cysteine peptide fold change” value (10 µM) is -0.00946 and the “probe-labelled cysteine peptide fold change” value (50 µM) came out at 0.102.
“IKBKB_O14920_716_KSEELVAEAHNLCTLLENAIQDTVR (UniProt O14920)”: the “probe-labelled cysteine peptide fold change” value is 0.0153 (10 µM) and -0.00819 (50 µM).
On to “HSP90AB1_P08238_412_CLELFSELAEDK (UniProt P08238)”, for which the “probe-labelled cysteine peptide fold change” value is, setting by setting: (10 µM) 0.16; (50 µM) 0.151.
Consider “KIDINS220_Q9ULH0_867_FLVTSATNGDVPCSDTTGIQEDADRR (UniProt Q9ULH0)”, for which the “probe-labelled cysteine peptide fold change” value reads like this: (10 µM) -0.0872; (50 µM) -0.0611.
For “LDLR_P01130_377+379_CQCEEGFQLDPHTK (UniProt P01130)”, the “probe-labelled cysteine peptide fold change” value by setting is: (10 µM) -0.198; (50 µM) 0.243.
As to “HSPA4L_O95757_540_CHAEHTPEEEIDHTGAK (UniProt O95757)”, the “probe-labelled cysteine peptide fold change” value by setting is: (10 µM) -0.0538; (50 µM) -0.483.
With “HMOX2_P30519_265_CPFYAAEQDK (UniProt P30519)”, the “probe-labelled cysteine peptide fold change” value was -0.451 (10 µM) and -2.31 (50 µM).
Regarding “KCTD12_Q96CX2_50_CTVVSVPDSLLWR (UniProt Q96CX2)”, the “probe-labelled cysteine peptide fold change” value was 0.0972 (10 µM) and -0.28 (50 µM).
“LAP3_P28838_376_LILADALCYAHTFNPK (UniProt P28838)”: the “probe-labelled cysteine peptide fold change” value came to 0.0434 (10 µM) and 0.0196 (50 µM).
For the target “KPNB1_Q14974_765_ESCLEAYTGIVQGLKGDQENVHPDVMLVQPR (UniProt Q14974)”, the “probe-labelled cysteine peptide fold change” value was 0.414 (10 µM) and -0.185 (50 µM).
For “KRT75_O95678_460_LLEGEECR<|>NEFH_P12036_411_LLEGEECR<|>KRT76_Q7RTS7_494_LLEGEECR<|>KRT74_Q86Y46_451_LLEGEECR<|>KRT73_Q8N1N4_443_LLEGEECR<|>KRT78_P02538_422_LLEGEECR<|>KRT6A_P13647_474_LLEGEECR<|>KRT6B_P35908_474_LLEGEECR<|>KRT5_P48668_479_LLEGEECR (UniProt P48668+P35908+P13647+Q86Y46+P02538+Q7RTS7+P12036+Q8N1N4+O95678)”, in that order: 1.25 and 0.392.
The matching figures for “HSPH1_Q92598_796_ELNNTCEPVVTQPKPK (UniProt Q92598)”: 0.108 and -0.8.
As for “HSD17B11_Q8NBQ5_215+217_TTCLCPNFVNTGFIK (UniProt Q8NBQ5)”, the “probe-labelled cysteine peptide fold change” value is 0.115 (10 µM) and -0.449 (50 µM).
Take “IGF2R_P11717_1856_DGGVCLLSGTK (UniProt P11717)”: the “probe-labelled cysteine peptide fold change” value is -0.0968 (10 µM) and -0.169 (50 µM).
Take “IMPACT_Q9P2X3_195_STFQAHLAPVVCPK (UniProt Q9P2X3)”: the “probe-labelled cysteine peptide fold change” value is, setting by setting: (10 µM) -0.422; (50 µM) -1.61.
The matching figures for “IPO4_Q8TEX9_726_AAHEALGQFCCALHK (UniProt Q8TEX9)”: -0.0691 and -0.471.
For the target “LANCL2_Q9NS86_248_CPLLYQWHR (UniProt Q9NS86)”, the “probe-labelled cysteine peptide fold change” value was -0.115 (10 µM) and 0.026 (50 µM).
In the case of “KPNA5_O15131_238_NAVWALSNLCR<|>KPNA6_O60684_238_NAVWALSNLCR<|>KPNA1_P52294_240_NAVWALSNLCR (UniProt P52294+O60684+O15131)”, the “probe-labelled cysteine peptide fold change” value (10 µM) was 0.0157 and the “probe-labelled cysteine peptide fold change” value (50 µM) was -0.339.
For “IQGAP1_P46940_57_RWMEACLGEDLPPTTELEEGLR (UniProt P46940)”, the “probe-labelled cysteine peptide fold change” value runs as follows: (10 µM) 0.00789; (50 µM) 0.0214.
For “KDM4C_Q9H3R0_14_MEVAEVESPLNPSCK (UniProt Q9H3R0)”, in that order: 0.236 and 0.0354.
On to “IPO4_Q8TEX9_726_KAAHEALGQFCCALHK (UniProt Q8TEX9)”, for which the “probe-labelled cysteine peptide fold change” value (10 µM) was -0.0458 and the “probe-labelled cysteine peptide fold change” value (50 µM) was -0.126.
For “LDHD_Q86WU2_63_CEPPDAVVWPQNVEQVSR (UniProt Q86WU2)”, in that order: -0.334 and 0.36.
With “HNRNPU_Q00839_648_GNFTLPEVAECFDEITYVELQK (UniProt Q00839)”, the “probe-labelled cysteine peptide fold change” value (10 µM) is 0.16 and the “probe-labelled cysteine peptide fold change” value (50 µM) was 0.0148.
On to “HNRNPLL_Q8WVV9_505_TLSGLLEWECKTDAVEALTALNHYQIR (UniProt Q8WVV9)”, for which the “probe-labelled cysteine peptide fold change” value (10 µM) is -0.0924 and the “probe-labelled cysteine peptide fold change” value (50 µM) was -0.402.
As for “IDH3A_P50213_331_IEAACFATIK (UniProt P50213)”, the “probe-labelled cysteine peptide fold change” value (10 µM) worked out at 0.303 and the “probe-labelled cysteine peptide fold change” value (50 µM) turned out to be 0.39.
Turning to “IKZF1_Q13422_175+178_CHLCNYACR (UniProt Q13422)”, the “probe-labelled cysteine peptide fold change” value by setting is: (10 µM) -0.0534; (50 µM) -0.482.
On to “KPNB1_Q14974_392_DAAVMAFGCILEGPEPSQLK (UniProt Q14974)”, for which the “probe-labelled cysteine peptide fold change” value is 0.132 (10 µM) and 0.441 (50 µM).
For “KDM3A_Q9Y4C1_467_AGVNSDSPNNCSGK (UniProt Q9Y4C1)”, in that order: -0.0265 and 0.0124.
